Of roughly 7,900 targets only a part is listed; those with a hit were picked by preference. About 0.6% of all pairs of compound and target were hits.
Each target was assayed with CCCCN(Cc1ccc(C(=O)NO)cc1)C(=O)Nc1ccccc1 [Nexturastat A] (assay: log2 fold change, soluble protein after heating vs DMSO (PISA); higher = thermal stabilisation; K562 cells, 10 uM, 30 min; active = over 0.2 and 3.5 SD of the protein, either way, in both replicates (recomputed)).
Procedure, shortened: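 K562 cells (2×10^6 cells/mL) were treated with 10 μM compound for 30 min, and aliquots were heated for 3 min over 48°C-58°C. Pooled aliquots were extracted in PBS with 0.5% NP-40 at 4°C, and the supernatant after 21,000xg for 90 min was measured by TMTpro 16plex LC-MS/MS with channel sums equalised. Reported thermal stability, relative to control samples and from duplicates, is a log2 fold change.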

Chain of UniProt Q9NPF2 (Q9NPF2 whole entry, looked up): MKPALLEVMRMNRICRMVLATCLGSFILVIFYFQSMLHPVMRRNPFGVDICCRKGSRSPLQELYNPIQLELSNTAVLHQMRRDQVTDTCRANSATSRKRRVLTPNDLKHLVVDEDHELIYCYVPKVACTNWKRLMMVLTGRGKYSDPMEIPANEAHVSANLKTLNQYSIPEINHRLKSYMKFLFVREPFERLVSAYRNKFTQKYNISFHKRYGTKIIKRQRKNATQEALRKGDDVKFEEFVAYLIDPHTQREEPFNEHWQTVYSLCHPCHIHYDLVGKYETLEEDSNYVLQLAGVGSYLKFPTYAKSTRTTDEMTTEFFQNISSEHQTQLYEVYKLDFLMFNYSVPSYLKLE
Chain of UniProt Q9NRR8 (Q9NRR8 whole entry, looked up): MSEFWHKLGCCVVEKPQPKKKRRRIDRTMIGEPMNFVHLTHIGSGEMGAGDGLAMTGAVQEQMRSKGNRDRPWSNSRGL
Chain of UniProt Q9UIV1 (Q9UIV1 whole entry, looked up): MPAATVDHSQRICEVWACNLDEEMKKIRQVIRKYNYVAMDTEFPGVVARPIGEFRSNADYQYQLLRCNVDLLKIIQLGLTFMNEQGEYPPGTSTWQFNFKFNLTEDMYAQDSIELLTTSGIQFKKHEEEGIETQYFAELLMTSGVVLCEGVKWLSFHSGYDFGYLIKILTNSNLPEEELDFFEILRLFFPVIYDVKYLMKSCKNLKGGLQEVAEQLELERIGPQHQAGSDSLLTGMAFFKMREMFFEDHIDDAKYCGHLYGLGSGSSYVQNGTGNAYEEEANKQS
Chain of UniProt Q9Y6K0 (Q9Y6K0 whole entry, looked up): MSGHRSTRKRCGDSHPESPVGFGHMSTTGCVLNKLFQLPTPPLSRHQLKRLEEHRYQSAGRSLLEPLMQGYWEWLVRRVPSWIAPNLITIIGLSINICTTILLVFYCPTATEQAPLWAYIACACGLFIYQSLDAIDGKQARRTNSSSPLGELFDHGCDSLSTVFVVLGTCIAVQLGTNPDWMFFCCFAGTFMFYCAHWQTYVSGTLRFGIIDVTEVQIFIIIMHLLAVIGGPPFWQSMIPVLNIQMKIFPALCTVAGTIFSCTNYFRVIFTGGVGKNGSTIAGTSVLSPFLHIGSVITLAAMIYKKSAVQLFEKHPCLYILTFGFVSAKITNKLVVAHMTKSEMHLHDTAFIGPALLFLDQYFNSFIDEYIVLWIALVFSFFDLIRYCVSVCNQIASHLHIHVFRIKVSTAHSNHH
Chain of UniProt Q14839 (Q14839 whole entry, looked up): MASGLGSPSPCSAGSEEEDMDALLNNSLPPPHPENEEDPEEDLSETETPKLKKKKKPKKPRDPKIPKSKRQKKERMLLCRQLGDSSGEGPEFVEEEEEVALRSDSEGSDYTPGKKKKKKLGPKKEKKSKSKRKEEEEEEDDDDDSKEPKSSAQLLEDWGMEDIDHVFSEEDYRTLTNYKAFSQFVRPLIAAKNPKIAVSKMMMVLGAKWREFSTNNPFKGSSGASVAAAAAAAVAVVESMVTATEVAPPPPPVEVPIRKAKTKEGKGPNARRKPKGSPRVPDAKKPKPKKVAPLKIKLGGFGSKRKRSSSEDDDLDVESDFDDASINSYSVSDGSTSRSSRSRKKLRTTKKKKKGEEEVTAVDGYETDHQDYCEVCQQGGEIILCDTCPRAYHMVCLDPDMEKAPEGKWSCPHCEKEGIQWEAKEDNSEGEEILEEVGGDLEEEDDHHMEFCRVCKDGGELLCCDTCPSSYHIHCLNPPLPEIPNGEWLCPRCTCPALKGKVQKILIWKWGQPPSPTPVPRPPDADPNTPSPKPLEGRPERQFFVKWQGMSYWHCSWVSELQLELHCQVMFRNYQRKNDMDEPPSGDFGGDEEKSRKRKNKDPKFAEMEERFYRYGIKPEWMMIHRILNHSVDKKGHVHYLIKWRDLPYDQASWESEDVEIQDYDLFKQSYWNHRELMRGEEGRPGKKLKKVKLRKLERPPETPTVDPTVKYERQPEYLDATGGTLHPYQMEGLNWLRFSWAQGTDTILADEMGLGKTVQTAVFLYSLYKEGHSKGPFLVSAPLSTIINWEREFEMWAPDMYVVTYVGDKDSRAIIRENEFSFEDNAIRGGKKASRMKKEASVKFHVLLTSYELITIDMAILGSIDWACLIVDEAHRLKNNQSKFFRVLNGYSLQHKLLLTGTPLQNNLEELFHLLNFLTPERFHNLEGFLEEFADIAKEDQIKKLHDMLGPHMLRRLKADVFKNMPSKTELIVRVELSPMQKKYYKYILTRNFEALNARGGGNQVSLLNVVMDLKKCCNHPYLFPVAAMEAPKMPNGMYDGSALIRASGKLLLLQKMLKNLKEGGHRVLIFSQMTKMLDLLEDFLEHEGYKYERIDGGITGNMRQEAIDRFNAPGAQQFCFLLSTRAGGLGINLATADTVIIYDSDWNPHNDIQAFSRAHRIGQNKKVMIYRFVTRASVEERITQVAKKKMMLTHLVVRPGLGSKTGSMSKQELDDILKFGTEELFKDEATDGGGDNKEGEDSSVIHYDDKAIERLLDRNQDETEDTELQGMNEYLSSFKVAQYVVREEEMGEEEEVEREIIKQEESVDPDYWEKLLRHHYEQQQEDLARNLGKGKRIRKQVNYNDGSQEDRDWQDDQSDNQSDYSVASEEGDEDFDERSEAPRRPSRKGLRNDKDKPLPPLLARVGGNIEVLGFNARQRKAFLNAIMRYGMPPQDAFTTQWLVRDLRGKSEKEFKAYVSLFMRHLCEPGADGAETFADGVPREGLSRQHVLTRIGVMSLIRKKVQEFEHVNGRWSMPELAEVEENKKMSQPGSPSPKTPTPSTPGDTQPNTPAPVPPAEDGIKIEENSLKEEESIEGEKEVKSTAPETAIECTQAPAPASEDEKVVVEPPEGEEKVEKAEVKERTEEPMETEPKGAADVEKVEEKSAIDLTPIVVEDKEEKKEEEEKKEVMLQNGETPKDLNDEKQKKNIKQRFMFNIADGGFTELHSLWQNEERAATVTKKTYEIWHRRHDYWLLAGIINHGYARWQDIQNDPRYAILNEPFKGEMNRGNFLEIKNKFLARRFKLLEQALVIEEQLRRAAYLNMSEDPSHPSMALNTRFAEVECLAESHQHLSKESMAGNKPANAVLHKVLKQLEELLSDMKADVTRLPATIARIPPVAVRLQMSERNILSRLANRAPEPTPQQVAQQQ
Chain of UniProt Q16740 (Q16740 whole entry, looked up): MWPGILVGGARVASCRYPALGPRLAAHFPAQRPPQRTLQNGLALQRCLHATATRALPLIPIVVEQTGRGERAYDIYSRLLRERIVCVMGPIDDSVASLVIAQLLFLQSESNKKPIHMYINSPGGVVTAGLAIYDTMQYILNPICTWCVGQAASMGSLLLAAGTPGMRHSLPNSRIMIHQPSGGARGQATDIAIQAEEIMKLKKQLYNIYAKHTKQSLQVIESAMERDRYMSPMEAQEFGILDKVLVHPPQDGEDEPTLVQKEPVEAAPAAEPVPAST
Chain of UniProt O95319 (O95319 whole entry, looked up): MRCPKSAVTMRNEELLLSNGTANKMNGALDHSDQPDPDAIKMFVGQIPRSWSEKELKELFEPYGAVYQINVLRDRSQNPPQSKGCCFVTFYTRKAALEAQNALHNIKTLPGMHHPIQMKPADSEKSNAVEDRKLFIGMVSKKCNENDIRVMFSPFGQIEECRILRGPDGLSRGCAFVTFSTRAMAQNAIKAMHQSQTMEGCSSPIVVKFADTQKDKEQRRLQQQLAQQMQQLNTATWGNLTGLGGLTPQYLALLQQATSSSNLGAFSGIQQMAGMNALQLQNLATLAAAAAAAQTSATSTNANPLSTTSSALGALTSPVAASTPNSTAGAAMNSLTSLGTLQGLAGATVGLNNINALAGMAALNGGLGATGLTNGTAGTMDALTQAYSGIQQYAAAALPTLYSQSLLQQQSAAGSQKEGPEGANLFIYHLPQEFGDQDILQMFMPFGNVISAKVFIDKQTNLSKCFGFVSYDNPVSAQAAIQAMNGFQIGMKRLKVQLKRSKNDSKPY
Chain of UniProt P30305 (P30305 whole entry, looked up): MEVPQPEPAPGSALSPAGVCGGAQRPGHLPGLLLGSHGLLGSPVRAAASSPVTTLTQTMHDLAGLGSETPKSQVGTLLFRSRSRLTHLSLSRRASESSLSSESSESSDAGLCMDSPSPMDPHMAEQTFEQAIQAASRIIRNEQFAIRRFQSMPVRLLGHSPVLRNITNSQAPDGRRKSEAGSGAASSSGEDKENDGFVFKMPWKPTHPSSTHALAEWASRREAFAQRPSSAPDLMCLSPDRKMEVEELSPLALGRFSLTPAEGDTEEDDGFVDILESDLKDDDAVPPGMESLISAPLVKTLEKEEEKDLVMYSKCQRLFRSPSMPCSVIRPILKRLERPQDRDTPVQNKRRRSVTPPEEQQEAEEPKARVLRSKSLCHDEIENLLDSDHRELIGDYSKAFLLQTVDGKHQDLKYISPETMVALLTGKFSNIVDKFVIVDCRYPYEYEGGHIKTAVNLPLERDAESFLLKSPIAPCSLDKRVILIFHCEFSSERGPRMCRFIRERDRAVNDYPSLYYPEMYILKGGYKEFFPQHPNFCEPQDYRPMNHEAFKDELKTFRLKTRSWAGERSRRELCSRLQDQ
Chain of UniProt P51946 (P51946 whole entry, looked up): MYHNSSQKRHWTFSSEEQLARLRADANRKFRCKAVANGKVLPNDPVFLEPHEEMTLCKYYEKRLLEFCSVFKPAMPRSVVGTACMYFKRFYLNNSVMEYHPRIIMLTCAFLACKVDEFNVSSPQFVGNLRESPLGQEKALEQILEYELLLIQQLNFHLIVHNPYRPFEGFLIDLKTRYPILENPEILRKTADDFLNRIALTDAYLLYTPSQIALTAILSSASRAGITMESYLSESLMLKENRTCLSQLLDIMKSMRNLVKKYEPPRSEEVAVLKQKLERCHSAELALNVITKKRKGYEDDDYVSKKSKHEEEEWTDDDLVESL
Chain of UniProt Q8N1A6 (Q8N1A6 whole entry, looked up): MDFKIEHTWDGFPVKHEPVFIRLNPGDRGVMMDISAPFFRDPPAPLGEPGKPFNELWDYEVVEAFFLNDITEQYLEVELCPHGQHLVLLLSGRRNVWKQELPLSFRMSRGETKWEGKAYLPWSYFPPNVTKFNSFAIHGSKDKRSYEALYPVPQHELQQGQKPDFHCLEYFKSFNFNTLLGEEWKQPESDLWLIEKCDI

Row | Target | log2 fold change
1 | CLCN7 (UniProt P51798) | -0.07 (inactive)
2 | CCZ1 (UniProt P86791) | 0.009 (inactive)
3 | C1D (UniProt Q13901) | -0.053 (inactive)
4 | CNOT7 (UniProt Q9UIV1) | 0.048 (inactive)
5 | CDC42BPA isoform 6 (UniProt Q5VT25) | 0.123 (inactive)
6 | COMMD1 (UniProt Q8N668) | 0.011 (inactive)
7 | CETN3 (UniProt O15182) | -0.01 (inactive)
8 | C4orf33 (UniProt Q8N1A6) | 0.018 (inactive)
9 | CDK9 isoform 2 (UniProt P50750) | 0.155 (inactive)
10 | CDC25B isoform 4 (UniProt P30305) | -0.039 (inactive)
11 | CHEK1 (UniProt O14757) | -0.048 (inactive)
12 | CD53 (UniProt P19397) | -0.006 (inactive)
13 | CRTC2 (UniProt Q53ET0) | -0.03 (inactive)
14 | CDK4 (UniProt P11802) | 0.166 (inactive)
15 | CNOT1 (UniProt A5YKK6) | 0.062 (inactive)
16 | CPSF1 (UniProt Q10570) | 0.453 (active)
17 | CLUH, A0A494C0R8 | 0.068 (inactive)
18 | CEPT1 (UniProt Q9Y6K0) | -0.123 (inactive)

Row | Target | log2 fold change
19 | CELF2 isoform 3 (UniProt O95319) | -0.025 (inactive)
20 | CDC42SE1 (UniProt Q9NRR8) | -0.115 (inactive)
21 | CASP3 (UniProt P42574) | -0.025 (inactive)
22 | CDK12 (UniProt Q9NYV4) | 0.278 (inactive)
23 | COQ9 (UniProt O75208) | -0.266 (active)
24 | COMMD2 (UniProt Q86X83) | 0.022 (inactive)
25 | CDK6 (UniProt Q00534) | 0.032 (inactive)
26 | CA8 (UniProt P35219) | -0.058 (inactive)
27 | CA1 (UniProt P00915) | -0.051 (inactive)
28 | CLSPN (UniProt Q9HAW4) | 0.006 (inactive)
29 | CCNH (UniProt P51946) | -0.002 (inactive)
30 | CLPP (UniProt Q16740) | 0.041 (inactive)
31 | CHD4 isoform 2 (UniProt Q14839) | 0.087 (inactive)
32 | CAMSAP1 isoform 3 (UniProt Q5T5Y3) | 0.168 (inactive)
33 | CCDC57 (UniProt Q2TAC2) | -0.049 (inactive)
34 | CHST11 (UniProt Q9NPF2) | 0.013 (inactive)
35 | CRLF3 (UniProt Q8IUI8) | 0.005 (inactive)
36 | CAD (UniProt P27708) | 0 (inactive)
